LMP1 NFkB inh: Epstein-Barr LMP1 NF-kappaB reporter inhibition | LMP1-induced NF-kappaB luciferase reporter cells, luminescence | inhibition, % at 12.5 µM | actives 0.69% (n = 350,000); in the data active means inhibition above about 41%; inconclusive means no clear call, values can overlap the other calls;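 further: 0% = neutral control wells and 100% = reference inhibitor control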
CF NFkB block: cystic fibrosis NF-kB activation inhibition. KKLEB NF-kB-GFP reporter, PAF-induced, GFP fluorescence overnight. inhibition, % at 5 µM. actives 0.86% (n = 360,000). AID 588850;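 active means at least 50% inhibition at 5 µM, scaled per plate between neutral and stimulator controls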;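 further: PAF is a Pseudomonas aeruginosa culture filtrate used as stimulus; plate controls were PAF-stimulated DMSO wells for no effect and unstimulated DMSO wells for full effect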
Peg3 promoter: reduces Peg3 promoter-driven luciferase expression in HeLa | HeLa PEG-Prom luciferase reporter, luminescence, overnight | inhibition, % at 20 µM | actives 1.7% (n = 360,000);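 active means inhibition of at least 50% at 20 µM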
TRPM1 prom inh: MITF TRPM1 promoter inhibition in SK-MEL-5 cells. actives 0.83% (n = 330,000). SK-MEL-5 TRPM1 promoter luciferase, 24 h. inhibition, % at 12.5 µM;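 active means mean inhibition across replicates of 60% or more, whatever share of single replicates reaches that level; inconclusive means some that reach 60%, reason not given; inactive means mean inhibition across replicates below 60%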
KKLEB cytotox: reduces viability of KKLEB cystic fibrosis airway cells; actives 0.36% (n = 360,000); activity change (cytotoxicity), % at 5 µM; KKLEB CF airway cells viability, ATPlite luminescence, overnight; stronger effect = lower value; cells stimulated with P. aeruginosa culture filtrate;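 active means corrected activity change at or below -50% at 5 µM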
HIF-2a block: blocks HIF-2a reporter activity | 786-0 RCC cells HIF-2a reporter, luciferase luminescence, overnight | actives 0.72% (n = 360,000) | inhibition, % at 18.8 µM;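 active means inhibition of the luminescence signal of 40% or more relative to plate controls, in a single-dose primary screen at 18.75 µM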
Numbers without * were called inactive; ! = a repeat was not active. This is a sample that favours compounds with a hit; in the whole collection about 3% have one here.

Results for CCCC(CCC)C(=O)O ?
LMP1 NFkB inh: 58.0*!; CF NFkB block: -3.5; Peg3 promoter: 3.5; TRPM1 prom inh: -11.1; KKLEB cytotox: 0.5; HIF-2a block: 1.7

Results for COc1ccc(C(=O)N2CC(=O)Nc3ccccc32)cc1S(=O)(=O)N1CCOCC1 ?
LMP1 NFkB inh: -8.7; CF NFkB block: 21.5; Peg3 promoter: 3.5; TRPM1 prom inh: -10.0; KKLEB cytotox: -13.0; HIF-2a block: -1.8

Results for COC(=O)CC1C(=O)NCCN1C(=O)c1oc2c(C)c(C)ccc2c1C (stereo not drawn) ?
LMP1 NFkB inh: -0.4; CF NFkB block: -5.5; Peg3 promoter: -12.4; KKLEB cytotox: -2.4; HIF-2a block: -36.3

How did Cc1cc(C(C)(C)C)cc(C)c1Cn1c2[n+](c3ccc(C(F)(F)F)cc31)CCCCC2 do in these assays?
LMP1 NFkB inh: 0.2; CF NFkB block: 22.2; Peg3 promoter: 56.1*; TRPM1 prom inh: 84.2*; KKLEB cytotox: -20.7; HIF-2a block: 22.5

Results for C#CCn1c(=NC(=O)c2cc(-c3cccs3)nc3ccccc23)sc2cc(S(N)(=O)=O)ccc21 ?
LMP1 NFkB inh: -4.9; CF NFkB block: 37.3; Peg3 promoter: 29.8; TRPM1 prom inh: -15.8; KKLEB cytotox: -56.1*; HIF-2a block: 29.9

How did CCc1ccc(/C=C2\SC(=S)N(CCC(=O)N3CCN(C)CC3)C2=O)cc1 do in these assays?
LMP1 NFkB inh: -16.4; CF NFkB block: 22.3; Peg3 promoter: 15.3; TRPM1 prom inh: 0.9; KKLEB cytotox: -0.5; HIF-2a block: 2.5

How did CC(C)C1C(=O)N(Cc2cn(CC3CCCCC3)nn2)CCS(=O)(=O)N1Cc1ccc(-c2ccncc2)cc1 (stereo not drawn) do in these assays?
LMP1 NFkB inh: -11.2; CF NFkB block: -10.0; Peg3 promoter: 1.9; KKLEB cytotox: -1.1; HIF-2a block: 10.3

Results for CC(=O)Oc1c(I)cc(I)cc1C(=O)Nc1ccc(Cl)cc1 ?
LMP1 NFkB inh: 12.0; CF NFkB block: 70.0*; Peg3 promoter: 20.5; TRPM1 prom inh: -8.2; KKLEB cytotox: -38.9; HIF-2a block: -120.9

What do the screens show for `CC(=O)Nc1ccc(/C=C2\Sc3ccccc3C2=O)cc1`?
LMP1 NFkB inh: 4.8; CF NFkB block: -0.2; Peg3 promoter: -108.6; TRPM1 prom inh: 1.2; KKLEB cytotox: -3.0; HIF-2a block: 50.3*

What do the screens show for `Cn1c(=O)c2cc(NC(=O)NCc3ccc(Cl)cc3Cl)ccc2n1Cc1ccccc1`?
CF NFkB block: -12.8; Peg3 promoter: -10.7; KKLEB cytotox: -3.8; HIF-2a block: -8.8

Results for Cc1ccc(NC(=O)CSC(C)C(=O)OCc2cc(=O)oc3cc(O)ccc23)cc1 (stereo not drawn) ?
LMP1 NFkB inh: 6.8; CF NFkB block: 4.3; Peg3 promoter: 0.5; KKLEB cytotox: 1.2; HIF-2a block: 1.9

What do the screens show for `CCN1CCN(CCNC(=O)c2ccc3c(c2)N(Cc2ccc(F)cc2)C(=O)/C(=C/c2ccccc2)S3)CC1`?
LMP1 NFkB inh: -61.3; CF NFkB block: 37.2; Peg3 promoter: 103.0*; TRPM1 prom inh: 91.7*; KKLEB cytotox: -25.5; HIF-2a block: 29.1

How did Cc1ccccc1CNc1ccc(C(CC(N)=O)NC(=O)c2ccc(Br)cc2)cc1[N+](=O)[O-] (stereo not drawn) do in these assays?
LMP1 NFkB inh: 59.6*; CF NFkB block: 28.9; Peg3 promoter: 30.4; TRPM1 prom inh: -11.5; KKLEB cytotox: -28.0; HIF-2a block: 4.2

Results for O=S1(=O)C[C@@H](N2CCC(Cc3ccccc3)CC2)[C@H](COCc2ccccc2)N1 ?
LMP1 NFkB inh: 0.9; CF NFkB block: 8.1; Peg3 promoter: 19.5; KKLEB cytotox: -5.6; HIF-2a block: 19.0

How did C=CS(=O)(=O)c1c2cc(OC)ccc2nc2ccc(OC)cc12 do in these assays?
LMP1 NFkB inh: 0.8; CF NFkB block: -21.9; Peg3 promoter: 98.0*; TRPM1 prom inh: 40.4; KKLEB cytotox: -7.0; HIF-2a block: -381.4

How did CC1=C(O)C(=O)C(C2=C(O)C(=O)C(C)=C(O)C2=O)=C(O)C1=O do in these assays?
LMP1 NFkB inh: 4.8; CF NFkB block: -18.1; Peg3 promoter: 15.3; TRPM1 prom inh: 1.5; KKLEB cytotox: -2.4; HIF-2a block: -2.9

What do the screens show for `O=C(C=Cc1cccnc1)c1ccccc1`?
LMP1 NFkB inh: 10.7; CF NFkB block: -9.8; Peg3 promoter: 78.8*; TRPM1 prom inh: 40.2; KKLEB cytotox: 6.3; HIF-2a block: -25.4

How did O=C(Nc1nc2ccc(F)cc2s1)c1ccc([N+](=O)[O-])o1 do in these assays?
LMP1 NFkB inh: -16.5; CF NFkB block: 81.0*; Peg3 promoter: 67.3*; KKLEB cytotox: -61.9*; HIF-2a block: -176.8

How did CCOC(=O)c1c(NC(=O)COc2ccccc2)sc2c1CC(C)(C)NC2(C)C do in these assays?
LMP1 NFkB inh: -5.4; CF NFkB block: 43.8; Peg3 promoter: 74.7*; TRPM1 prom inh: 7.3; KKLEB cytotox: -39.6; HIF-2a block: 19.6

What do the screens show for `Cc1csc(NC(=O)C2(C)CCN2C(=O)C(C)C)c1C#N` (stereo not drawn)?
CF NFkB block: -8.8; Peg3 promoter: -0.4; KKLEB cytotox: -2.1; HIF-2a block: 7.8

What do the screens show for `Cc1ccccc1CN1C(=O)c2ccccc2C1c1nnnn1Cc1ccccc1` (stereo not drawn)?
HIF-2a block: 7.7

How did N/C(=N\OCc1ccc([N+](=O)[O-])cc1)c1ccccn1 do in these assays?
LMP1 NFkB inh: 72.9*; TRPM1 prom inh: 73.1*

Results for COc1ccc(/C=C2\CCC/C(=C\c3ccc(OC)c(OC)c3OC)C2=O)c(OC)c1OC ?
CF NFkB block: 4.7; Peg3 promoter: 23.2; TRPM1 prom inh: -6.0; KKLEB cytotox: -2.5; HIF-2a block: 19.8

What do the screens show for `CCC(C)Nc1nc(Cl)nc(N(C#N)CN2C(=O)c3ccccc3S2(=O)=O)n1` (stereo not drawn)?
LMP1 NFkB inh: -2.0; CF NFkB block: 14.8; Peg3 promoter: 15.1; TRPM1 prom inh: 69.1*; KKLEB cytotox: -9.6; HIF-2a block: 20.4

Results for Cc1ccc(COc2ccc(-c3nnco3)cc2)cc1 ?
LMP1 NFkB inh: -29.2; CF NFkB block: -7.1; Peg3 promoter: -385.7; TRPM1 prom inh: -74.7; KKLEB cytotox: 6.2; HIF-2a block: -355.5

Results for Cc1ccc(NC(=S)N/N=C/c2ccc(Cl)c([N+](=O)[O-])c2)cc1 ?
LMP1 NFkB inh: 10.5; CF NFkB block: -13.4; Peg3 promoter: 86.2*; TRPM1 prom inh: -8.7; KKLEB cytotox: 16.6; HIF-2a block: -18.6

What do the screens show for `Nc1[nH]c(C(=O)c2ccccc2)c(-c2ccncc2)c1C(=O)NCCc1c[nH]c2ccccc12`?
HIF-2a block: 4.2

High-throughput results: PubChem BioAssay, several laboratories
